Among the data in PubChem BioAssay (NCI) are growth values, retold here.

Each structure is given as a SMILES string. About 83,000 compounds went through this panel and 20% of them were active in at least one assay; those are over-represented in the sample as a whole.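 The endpoint reported here, percent growth, reads 100 for growth as untreated, 0 for no net growth and -100 for all cells dead.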 Active and inactive are the calls of the source. How the source made its calls: active means growth percent below 10; inactive means the rest.

The subject of the experiment is HCT-15 colon. Description: NCI-60 one-dose screen, 48 h (100 = growth as untreated, 0 = no growth, -100 = all killed). To be noted: 10 µM unless noted.
For `O=C(CN1CCOCC1)Nc1ccc2ncnc(Nc3ccc(OCc4cccc(F)c4)c(Cl)c3)c2c1`, the growth was 60% (inactive).
As for `Clc1cc(Cl)cc(N2N=C(c3cccc(Nc4ccncc4)c3)CC2c2ccccc2)c1` (stereo not drawn), the figure is -71.9% (active); as for `C[C@]12CCc3nc(Nc4cccc(O)c4)sc3C1=CC[C@@H]1[C@@H]2CC[C@]2(C)/C(=N\NC(N)=S)CC[C@@H]12`, -29% (active); as for `Cc1c2c(cc[n+]1Cc1ccccc1)c1ccc(OCc3ccccc3)cc1n2Cc1ccccc1`, 39.2% (inactive).
As for `O=C(O)CNC(=O)CN1C(=O)c2ccccc2C1=O`, the figure is 105% (inactive); as for `O=C(Nc1nc2ccc(C(=O)N3CCN(c4ccc(Cl)c(Cl)c4)CC3)cc2s1)c1ccc(NCCc2ccccc2)c([N+](=O)[O-])c1`, 98.3% (inactive).
As for `COc1ccccc1-c1c(-c2ccc(Cl)cc2)c2cc3c(cc2[nH]c1=O)OCCO3`, the figure is 73.5% (inactive).
As to `O=S(=O)(NCCNc1nccc(-c2c(-c3ccc(F)c(O)c3)nc3occn23)n1)c1ccccc1`, the growth was 76.6% (inactive).
Under `Clc1cc(Cl)cc(N2N=C(c3cccc(Nc4ccncc4)c3)CC2c2ccc(Br)cc2)c1` (stereo not drawn) stands -66.5% (active).
Under `Cn1c(COC(=O)NCCn2ccnc2)nc2c(N3CCOCC3)nc(-c3ccccc3)nc21` stands -51.3% (active); under `Cc1c2c(cc[n+]1Cc1ccc(F)cc1)c1ccc(OCc3cccc(F)c3)cc1n2Cc1cccc(F)c1`, 54.3% (inactive).
Under `CCCOc1nc(SCCC)nc2c1cnn2-c1ccccc1` stands 108% (inactive).
`Cc1ccc(/C=C/C(=O)c2ccc(N)cc2)c(C)c1`: the growth was 18.6% (inactive).
As for `Cc1cc(C)c(C=O)c(C)c1`, the figure is 107% (inactive); as for `COc1ccc(-c2c(-c3ccccc3)noc2N)cc1OC`, 100% (inactive).
Consider `O=C1c2cccnc2C(=O)c2nc3cc(N4CCN(C5CC5)CC4)ccc3nc21`, for which the growth was -58.8% (active).
Under `c1ccc(N2N=C(c3cccc(Nc4ccncc4)c3)CC2c2ccc3c(c2)OCO3)cc1` (stereo not drawn) stands -26% (active).
As for `COc1cc(NCC(C)(O)CN(CC(C)C)CC(C)C)c2nc(C)ccc2c1` (stereo not drawn), the figure is 67.7% (inactive); as for `C[C@@H]1CN(Cc2ccc(/C=C/c3n[nH]c4ccc5nc(-c6cn[nH]c6C(F)(F)F)c6c(c5c34)CCCC6)cc2)C[C@H](C)O1`, 7.35% (active).
Under `CC1(C)CCCN1CCCN1c2ccccc2Sc2ccc(Cl)cc21` stands 50.7% (inactive); under `CC1CCN(C(=O)OCc2nc3nc(Cl)nc(N4CCOCC4)c3[nH]2)CC1`, -12.2% (active).
With `CC1(C)CN(c2cnc(C(=O)Nc3cc(F)cc4cccnc34)cn2)CCN1`, the growth was 59.3% (inactive).
For the compound `Cn1c(COC(=O)NCCN2CCOCC2)nc2c(N3CCOCC3)nc(-c3ccccc3)nc21`, the growth was -39.4% (active).
